# Laboratory results published in PMC4336329 (PLoS ONE, 2015).
# About 14,000 (4.5%) of roughly 310,000 compounds showed an effect of 50% or more. The effect is printed as a negative number. This excerpt belongs to a sample that is enriched for strong results.
# Molecular target: human ether-à-go-go-related gene (hERG) potassium channel (human, UniProt Q12809)
# Experiment: primary screen, population patch clamp on CHO cells stably expressing hERG; higher = less effect of the substance
# 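Also: peak tail current of the secondary pulse compared with the same well before compound.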
# human ether-à-go-go-related gene (hERG) potassium channel, sequence (Q12809 whole entry, looked up): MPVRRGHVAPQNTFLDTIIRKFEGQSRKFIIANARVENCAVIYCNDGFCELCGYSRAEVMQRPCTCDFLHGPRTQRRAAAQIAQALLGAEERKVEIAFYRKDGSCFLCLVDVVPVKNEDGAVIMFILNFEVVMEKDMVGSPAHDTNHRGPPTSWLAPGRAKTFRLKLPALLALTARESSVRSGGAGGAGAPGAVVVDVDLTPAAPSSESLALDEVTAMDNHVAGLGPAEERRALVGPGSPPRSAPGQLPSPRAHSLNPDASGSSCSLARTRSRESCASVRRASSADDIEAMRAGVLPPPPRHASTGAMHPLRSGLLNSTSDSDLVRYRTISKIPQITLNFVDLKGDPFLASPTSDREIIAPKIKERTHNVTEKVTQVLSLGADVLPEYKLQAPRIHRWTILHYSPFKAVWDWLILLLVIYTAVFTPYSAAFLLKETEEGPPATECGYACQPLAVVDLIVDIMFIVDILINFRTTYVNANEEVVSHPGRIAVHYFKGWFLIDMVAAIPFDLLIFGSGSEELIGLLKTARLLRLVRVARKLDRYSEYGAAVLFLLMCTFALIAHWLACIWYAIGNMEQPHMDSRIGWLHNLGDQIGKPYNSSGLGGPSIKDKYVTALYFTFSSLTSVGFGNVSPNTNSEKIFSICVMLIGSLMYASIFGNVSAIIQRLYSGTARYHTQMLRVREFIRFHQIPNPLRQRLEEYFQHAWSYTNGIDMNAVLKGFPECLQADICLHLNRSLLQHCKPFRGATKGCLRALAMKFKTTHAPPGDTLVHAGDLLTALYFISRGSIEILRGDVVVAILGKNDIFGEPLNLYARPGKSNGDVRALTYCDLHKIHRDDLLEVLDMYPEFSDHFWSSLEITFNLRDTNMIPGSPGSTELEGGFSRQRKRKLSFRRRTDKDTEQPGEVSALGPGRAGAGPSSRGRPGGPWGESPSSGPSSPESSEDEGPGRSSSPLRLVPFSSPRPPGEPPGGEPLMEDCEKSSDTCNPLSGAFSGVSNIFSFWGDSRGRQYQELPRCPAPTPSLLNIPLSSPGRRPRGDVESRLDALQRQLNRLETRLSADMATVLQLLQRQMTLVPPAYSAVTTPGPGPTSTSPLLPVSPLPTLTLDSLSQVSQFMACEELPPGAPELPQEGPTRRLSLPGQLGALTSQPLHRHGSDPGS
row,SMILES,"hERG current change (%, negative = inhibition) at 10uM"
1,CCOC(=O)C(=CNc1cccnc1Oc1ccc(C)c2c1CCC2)C(=O)OCC,-5.67%
2,CCC(=O)c1ccc(N2CCN(C(=O)c3cc([N+](=O)[O-])ccc3N3CCN(C)CC3)CC2)c(F)c1,-46.4%
3,OCCC1CN(Cc2cnc(-c3ccccc3)s2)CCN1C1CCCCC1 (stereo not shown),-51.4%
4,Cc1sc(NC(=S)NC(=O)c2ccccc2)c(C#N)c1C,0.195%
5,O=C(/C=C/c1ccc(OC2CSC2)cc1)c1ccccc1,10.1%
6,COn1c(SCc2ccc(C)cc2C)nc2ccccc2c1=O,7.64%
7,CC(C)(C)N1CC(C(=O)Nc2ccc(C#N)cc2)CC1=O (stereo not shown),11.6%
8,Cc1cc(C(=O)NCC(=O)OCC(=O)NCCc2ccccc2)ccc1[N+](=O)[O-],-16.9%
9,CCOc1c(Cl)cc(CNCc2ccccn2)cc1OC.Cl,-18.7%
10,CCOC(=O)C1CCN(C(=O)CN(c2ccc3c(c2)OCCO3)S(=O)(=O)c2ccccc2)CC1,-53.1%
11,COc1ccccc1CN(C)C(=O)c1cc(-c2cccs2)nc2ccccc12,4.13%
12,O=C(CN(Cc1ccccc1)S(=O)(=O)c1ccc(Br)cc1)NCc1ccco1,-51.6%
13,Cl.Fc1cccc(Nc2c3c(nc4ccccc24)CCC3)c1,-68.2%
14,CC(OC(=O)c1ccncc1)C(=O)Nc1cccc(Cl)c1 (stereo not shown),-23.2%
15,Cc1ccc(NC(=O)CCc2nnc3ccc(NCc4ccco4)nn23)cc1,-2.39%
16,O=C(Cc1ccc(F)cc1)N1CCC(CC2CC(c3cccc(Br)c3)=NO2)(C(=O)NCC2CCCCC2)CC1 (stereo not shown),-8.67%
17,CN1CCN(CC(=O)Nc2ccc([N+](=O)[O-])cc2C(=O)c2ccccc2)CC1,-84.6%
18,O=C(O)C1CCCCC1C(=O)NCCc1ccncc1 (stereo not shown),1.96%
19,CCC(C)c1ccc(OCCN2CCCC2)cc1 (stereo not shown),-15.4%
20,CN(/N=C/c1ccc(N(C)C)cc1)C1=NS(=O)(=O)c2ccccc21,20.6%
21,CNCc1ccccc1OCc1ccc(F)cc1.Cl,-7.08%
22,Cc1cccc(-c2noc(-c3ccc4c(c3)OCO4)n2)c1,7.53%

row,SMILES,"hERG current change (%, negative = inhibition) at 10uM"
1,Cn1c(N)c(C(=O)COC(=O)c2nc(Cl)ccc2Cl)c(=O)n(C)c1=O,-11.2%
2,COc1ccc(-c2nc(CN3CCN(c4cc(C)nc(C)c4)CC3)c(C)o2)c2ccccc12,-73.6%
3,Cl.Clc1ccc(COc2cccc(CNCc3ccncc3)c2)cc1,-59.8%
4,Cc1ccc(NS(=O)(=O)c2c(C)[nH]c(=O)[nH]c2=O)c(C)c1,24.3%
5,COC(=O)COc1ccc2c(=O)c(Oc3ccccc3Br)coc2c1,14%
6,CN(C)c1nc(N(C)C)nc(N(C#N)CCCl)n1,8.89%
7,COc1ccc(C2CC(c3ccc(Br)cc3)=NN2C(=O)CN2CCCC2)cc1 (stereo not shown),-68.1%
8,COC(=O)c1ccc(OC)c(-c2c(OC)cc(OC)cc2OC)c1,-1.49%
9,Cl.ClCCN1CCN(c2ccnc3cc(Cl)ccc23)CC1,-20.8%
10,CCC(=O)c1ccc(OCC(=O)N2CCc3cc(OC)c(OC)cc3C2)cc1,-33.2%
11,COc1ccc(C(=O)CCC(=O)Nc2ccc(Cl)cc2)cc1,11.2%
12,NC(N)=NC(=O)c1nc(Cl)c(N2CCCCCC2)nc1N,-58.6%
13,C=CCNC(=O)C1(c2ccccc2)CC1(Cl)Cl (stereo not shown),-5.1%
14,O=C(O)CCc1ccc(-c2ccc(F)cc2)n1NC(=O)c1ccco1,8.01%
15,CCOC(=O)c1c(NCC2CCCO2)c2ccccc2[nH]c1=O (stereo not shown),0.695%
16,CCOc1ccc(-c2nc(CSCC(=O)NCCN3CCOCC3)c(C)o2)cc1,11.3%
17,CCn1c(SCC(=O)N2CCN(c3ccc(Cl)cc3)CC2)nc2ccccc2c1=O,8.79%
18,N#CC1(NC(=O)COC(=O)c2cc([N+](=O)[O-])ccc2N2CCOCC2)CCCCC1,-55.3%
19,CC(=O)N1N=C(c2cccc([N+](=O)[O-])c2)OC1c1ccc(Cl)cc1Cl (stereo not shown),8.14%
20,COc1ccc(-c2nn(-c3ccccc3)cc2/C=C2/SC(=S)N(CCCC(=O)O)C2=O)c(C)c1,26%
21,CC1CCCN(Cc2cnc(Cl)s2)C1 (stereo not shown),13%
22,CN(CC(=O)Nc1ccc(F)cc1)C(=O)COC(=O)c1cc([N+](=O)[O-])ccc1N1CCOCC1,-64.3%

row,SMILES,"hERG current change (%, negative = inhibition) at 10uM"
1,CCN1CCCC1CNCc1cc(OC)c(OC)c(OC)c1.Cl (stereo not shown),1.63%
2,Cc1ccc(-c2ccc(=O)n(CC(=O)NCCCN3CCCCC3C)n2)cc1 (stereo not shown),-10.3%
3,O=C(CNC1C(=O)Nc2ccccc21)Sc1ccccc1 (stereo not shown),22.3%
4,O=C(NCCCN1CCOCC1)c1cc(S(=O)(=O)N2CCN(c3ccccc3)CC2)ccc1Cl,-76.6%
5,COCCCN1C(=O)/C(=C\c2cccs2)C(C(=O)OC)=C1C,-31.9%
6,COc1cc(C(=O)Nc2ccc3nc(N4CCN(C)CC4)cc(C)c3c2)cc(OC)c1OC,-38.7%
7,O=C(Oc1ccc(Br)cc1)c1cccc(S(=O)(=O)N2CCOCC2)c1,-35.6%
8,Cc1cccc(NC(=O)CN2CCN(CC(=O)Nc3cccc(C)c3)CC2)c1,-63.7%
9,COc1ccccc1OCCNC(=O)c1cc(F)c(F)cc1Cl,-2.68%
10,CC1=NN(c2ccccc2)C(=O)C1/C=C1\C(=O)NC(=O)N(c2cc(C)cc(C)c2)C1=O (stereo not shown),6.47%
11,N#Cc1c(N)nc2c(c1-c1ccncc1)CCCCC2,-12.3%
12,Cc1ccc(CN2CCN(CC(C)C)C(CCO)C2)s1 (stereo not shown),-21.5%
13,CCN1CC(CN(C)Cc2cn(-c3ccc(C)cc3)nc2-c2cccc(C)c2)CC1=O (stereo not shown),-60.5%
14,CCOC(=O)c1c(C)n(Cc2ccccc2)c2ccc(O)cc12,4.43%
15,C=CCNC(=O)c1onc(CSc2ccc(Cl)cc2)c1C(=O)O,15.2%
16,CCOC(=O)C1=C(CN2CCc3ccccc32)NC(=O)NC1c1cccc([N+](=O)[O-])c1 (stereo not shown),-7.46%
17,Cc1nc(Nc2ccc3c(c2)OCCO3)c2c(C)c(C)sc2n1,-18.5%
18,CCCOP(=O)(OCCC)C(Nc1ccc(C(C)C)cc1)c1ccc([N+](=O)[O-])cc1 (stereo not shown),3.7%
19,Cc1cccc(NC(=S)NCCC(c2ccccc2)c2ccccc2)c1,12%
20,O=C(Nc1ccc(Cl)cc1)C1CCCN(c2ncnc3c2nc2n3CCCCC2)C1 (stereo not shown),-50.1%
21,O=C(c1cc([N+](=O)[O-])ccc1N1CCOCC1)N1CCN(c2ccccc2)CC1,-32.3%
22,OC1(c2cccc(C(F)(F)F)c2)CCN(Cc2nc(-c3cnccn3)no2)CC1,-0.399%

row,SMILES,"hERG current change (%, negative = inhibition) at 10uM"
1,Cc1nc2cc(Nc3nnc(-c4ccccc4)c4ccccc34)ccc2n1C,-67.2%
2,O=C(COc1ccccc1)NCc1ccccc1,4.64%
3,O=C(COC(=O)c1ccc2c(c1)OCO2)Nc1ccccc1F,11.8%
4,O=C(NCC1CCCO1)C(c1ccc(F)cc1)N(CCCN1CCOCC1)C(=O)c1ccc(-c2ccccc2)[nH]1 (stereo not shown),-26.2%
5,CCSc1nnc(CNC(=O)C23CC4CC(CC(C4)C2)C3)n1Cc1ccccc1,-5.81%
6,NC(=O)CCN(C1CCCCC1)S(=O)(=O)c1cccc2nsnc12,10.5%
7,Cc1ccccc1NC(=O)CSc1nc2ccccc2c(=O)n1C,1.39%
8,Cc1c(Cl)cccc1NC(=O)C1COc2ccccc2O1 (stereo not shown),8.79%
9,O=c1[nH]c2ccccc2nc1-c1cccs1,1.66%
10,CCC(=O)Nc1ccccc1C(=O)OCc1ccc(C(=O)c2ccccc2)cc1,-16.1%
11,O=C1[C@@H]2Cc3c([nH]c4ccccc34)C(c3ccc([N+](=O)[O-])cc3)N2C(=O)CN1C1CC1 (stereo partly shown),-25.2%
12,Cc1ccc(C(=O)N/C(=C/C=C\c2ccccc2)C(=O)NCc2ccco2)cc1,-27.7%
13,Cc1[nH]c2ccccc2c1C(=O)C(=O)NC1CC(=O)N(c2ccc(F)cc2)C1 (stereo not shown),-51.9%
14,COc1ccc(OC)c2sc(N(CCN(C)C)C(=O)c3ccc4ccccc4c3)nc12.Cl,-11.3%
15,COc1ccc(C(=O)NCCCn2ccnc2)cc1.Cl,-5.63%
16,CCOC(=O)N1CCC(N2CCCC(C(=O)c3ccccc3OC)C2)CC1 (stereo not shown),-67.7%
17,CCOC(=O)C1CCN(C(C(=O)NC2CCCC2)c2ccc(C)cc2)CC1 (stereo not shown),-21.8%
18,COc1cccc(CC(=O)OC(C)C(=O)NCc2ccc3c(c2)OCO3)c1 (stereo not shown),-3.97%
19,Oc1c(C(Nc2cccc(C(F)(F)F)c2)c2ccncc2)ccc2cccnc12 (stereo not shown),12.3%
